Records with an inconclusive call do not appear. Unmarked numbers belong to inactive results. Calls follow the shape of the dose curve; as a rule, active = well fitted inhibition curve with a large enough effect in the signal ratio in the repeat runs (not every such curve was filed as active); inconclusive = weak or mixed curves, or effect the other way; inactive = flat fitted curve, though single readings scatter; the % refers to the signal ratio.
assay: cAMP Responsive Elements (CRE) small molecule antagonists, cell-based qHTS assay (AID 1963591); conditions: CRE-bla HEK293T, beta-lactamase FRET ratio; series mostly up to 92.4 µM; activity change, negative = inhibition: at the top concentration
Text: U.S. Tox21 Program National Center for Advancing Translational Sciences [NCATS] Division of Preclinical Innovation [DPI] U.S. Environmental Protection Agency [EPA] National Institutes of Environmental Health Sciences [NIEHS] National Toxicology Program [NTP] U.S. Food and Drug Administration [FDA] Tox21 Assay Overview: CREB (cyclic-AMP Responsive Element Binding Protein) is a cellular transcription factor. It binds to certain DNA sequences called cAMP Responsive Elements (CRE) and regulates the transcription of the genes. […] This cell line can be used to find agonists/antagonists of the cyclic AMP signaling pathway. The activation of the report gene under culture conditions can be detected by fluorescence intensity. This cell line has been used to screen the Tox21 10K compound library to […].
Tox21 Assay Protocol Summary: CRE-bla Hek 293T cells were suspended in assay medium (DMEM containing 10% dialyzed FBS, 0.1 mM NEAA, 1 mM sodium pyruvate and 25 mM HEPES) and dispensed at 2,000 cells/4 uL /well into 1536-well black wall/clear bottom plates using a Multidrop Combi (ThermoFisher Scientific, Waltham, MA) dispenser. After the assay plates were incubated at 37 C/5% CO2 for 18 hrs, 23 nL of compounds dissolved in DMSO, positive controls or DMSO only was transferred to the assay plate by a pintool workstation (Kalypsys, San Diego, CA), followed by addition of 1 […] uL of 1.25uM NKH477 (0.25 uM as final concentration) in assay medium using a Flying Reagent Dispenser (Aurora Discovery, San Diego, CA). The plates were incubated at 37 C and 5% CO2 for 3 hrs. Then 1 uL of LiveBLAzer B/G FRET substrate (Invitrogen, Carlsbad, CA) was added to each well using Bioraptr Flying Reagent Dispenser (FRD, Aurora Discovery, San Diego, CA). The plates were incubated at room temperature for 2 h.
% is scaled to controls: 0 for no effect and ±100 for the full control effect.

SMILES | activity change, negative = inhibition
CC(C)[N+](C)(C)CC(O)COc1cccc2ccccc12 (stereo not given) | -5.23% [at 42.4 µM]
CCN(CCC#N)c1ccc(N=Nc2ccc([N+](=O)[O-])cc2)cc1 | -7.59%
C=CC(C)(CCC=C(C)C)OC(=O)C(C)C (stereo not given) | -3.36%
COc1cc(NS(=O)(=O)c2ccc(N)cc2)nc(OC)n1 | -0.625% [at 42.4 µM]
CCCCOC(=O)C(C)O (stereo not given) | -10.6%
CCCCCCC(O)CCOC(C)=O (stereo not given) | 0.526% [at 240 µM]
CCN1CCC[C@H]1CNC(=O)c1cc(S(N)(=O)=O)ccc1OC | 1.41% [at 42.4 µM]
CCCCCCCCN | -13.6%
O=C(O)c1ccc(Cl)c(Cl)c1 | -1.83%
CN=C(N)NC(=O)Nc1c(C)cccc1C | 0.142% [at 42.4 µM]
CCCCCCCCN1CCCC1=O | 12.5%
CCOC(=O)CC(C)O (stereo not given) | 1.24%
CCOC(=O)C(=O)CCc1ccccc1 | -11.3% [at 42.4 µM]
CCOC(=O)C(C)(C)C | -9.92%
OCCN(CCO)c1ccccc1 | 2.13%
Nc1ncnc(Nc2ccccc2)n1 | -0.876% [at 42.4 µM]
CC(=O)OCC(C)C | -4.41%
CCCCN(CCCC)C(C(N)=O)c1ccc(OC)cc1 (stereo not given) | 6.19% [at 42.4 µM]
Cc1ccc(N)nc1 | -8.26%
CCOCCOCCOC(C)=O | 4.68%

SMILES | activity change, negative = inhibition
CCC1(C)NC(=O)NC1=O (stereo not given) | -3.53%
CC1(C)CC(N)CC(C)(C)N1 | 12%
CC[N+](CC)(CC)CCOc1cccc(OCC[N+](CC)(CC)CC)c1OCC[N+](CC)(CC)CC | -4.05% [at 42.4 µM]
CCOCCn1c(C2CCN(CCc3ccc(C(C)(C)C(=O)O)cc3)CC2)nc2ccccc21 | 6.59% [at 42.4 µM]
COC(C)(C)CCCC(C)CC=O (stereo not given) | -2.15%
COc1ccc(S(=O)(=O)N2c3ccc(Cl)cc3[C@@](O)(c3ccccc3Cl)[C@H]2C(=O)N2CCC[C@@H]2C(N)=O)cc1OC | -1.07% [at 42.4 µM]
COCCC(=O)OC | -18.5%
CO[Si](CCCNc1ccccc1)(OC)OC | -2.96%
COCCCN1CCC(NC(=O)c2cc(Cl)c(N)c3c2OCC3)CC1 | 1.15% [at 42.4 µM]
Cc1cscn1 | -12.3%
c1ccc(CC2=NCCN2)cc1 | 2.59% [at 42.4 µM]
C#Cc1ccc(-c2ccccc2F)cc1 | 0.444% [at 42.4 µM]
CCS(=O)(=O)CCn1c([N+](=O)[O-])cnc1C | -12.6% [at 42.4 µM]
NS(=O)(=O)Cc1noc2ccccc12 | -9.61% [at 42.4 µM]
O=C(CCN1CCN2CCCC2C1)N1c2ccccc2Sc2ccc(Cl)cc21 (stereo not given) | -4.08% [at 18.9 µM]
C[C@H](CCC(=O)O)[C@H]1CC[C@H]2[C@@H]3[C@H](O)C[C@@H]4C[C@H](O)CC[C@]4(C)[C@H]3C[C@H](O)[C@]12C | 2.34% [at 42.4 µM]
CN(C)CCN1CCN(c2cccc(Cl)c2)C1=O | 0.302% [at 42.4 µM]
Cc1cccc(N(C)C(=S)Oc2ccc3c(c2)CCC3)c1 | 5.04% [at 42.4 µM]
C[C@H]1C[C@H]2[C@@H]3CCC4=CC(=O)C=C[C@]4(C)[C@H]3C(=O)C[C@]2(C)[C@@]1(O)C(=O)CO | -0.112% [at 42.4 µM]
C=Cc1ccccc1 | 3.56%
